Several values for one entry are separate records, joined by “and”; a condition that tells them apart may be missing. Identical values can stand only once. Out of some 5,500 compounds screened, about 2,000 (36%) were called active. About 18% were inconclusive and are not listed. Cut-off read from the data, not from the text of the source: active = normalized growth mostly below about 0.91 (no sharp cut-off); inconclusive = no clear call, values can overlap the other calls; inactive = mostly above about 0.92. The list shows a part of the results.
Assay: chemical genetic growth profiling, strain panel (AID 1159580);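 note: tested at 20 µM; growth read once vehicle control cultures reached saturation at 30 °C; 1 = growth at the plate median or of vehicle wells; lower values mean less growth of the strain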
Settings: S. cerevisiae deletion strains, growth OD

Measured: normalized growth

Clc1ccc(C(c2ccccc2Cl)C(Cl)Cl)cc1 (centres undefined)
inactive: locus YAL013W, strain DEP1, hits give low values 0.997 | locus YAL021C, strain ccr4, hits give low values 1.07 | locus YAL026C, strain drs2, hits give low values 0.943 | locus YAL030W, strain snc1, hits give low values 0.94 | locus YAL040C, strain CLN3, hits give low values 1 | locus YBL061C, strain skt5, hits give low values 0.948 | locus YBR009C, strain hhf1, hits give low values 0.928 | locus YBR021W, strain FUR4, hits give low values 0.949 | locus YBR023C, strain chs3, hits give low values 0.973 | locus YBR171W, strain sec66, hits give low values 0.941 | locus YBR229C, strain ROT2, hits give low values 0.998 | locus YBR231C, strain swc5, hits give low values 0.964 | locus YBR279W, strain paf1, hits give low values 0.987 | locus YCL011C, strain gbp2, hits give low values 0.918 | locus YCL016C, strain dcc1, hits give low values 0.97 | locus YCL029C, strain bik1, hits give low values 0.986 | locus YCL061C, strain MRC1 (second series), hits give low values 1.01 | locus YCL069W, strain vba3, hits give low values 0.982 | locus YCR088W, strain abp1, hits give low values 0.988 | locus YDL005C, strain med2, hits give low values 0.967 | locus YDL035C, strain GPR1, hits give low values 1 | locus YDL040C, strain nat1, hits give low values 0.989 | locus YDL074C, strain BRE1, hits give low values 0.956 | locus YDL101C, strain DUN1, hits give low values 1 | locus YDL134C, strain PPH21, hits give low values 0.993 | locus YDL185W, strain tfp1, hits give low values 0.984 | locus YDL192W, strain arf1, hits give low values 0.989 | locus YDR001C, strain nth1, hits give low values 0.981 | locus YDR069C, strain doa4, hits give low values 0.915 | locus YDR101C, strain arx1, hits give low values 0.987 | locus YDR137W, strain rgp1, hits give low values 0.932 | locus YDR150W, strain NUM1, hits give low values 1.02 | locus YDR159W, strain sac3, hits give low values 1 | locus YDR162C, strain NBP2, hits give low values 1.02 | locus YDR195W, strain ref2 1.06 | locus YDR297W, strain sur2, hits give low values 0.956 | locus YDR318W, strain mcm21, hits give low values 0.985 | locus YDR334W, strain swr1, hits give low values 0.962 | locus YDR335W, strain msn5, hits give low values 0.967 | locus YDR363W, strain ESC2, hits give low values 1.01 | locus YDR388W, hits give low values 0.991 | locus YDR392W, strain spt3, hits give low values 0.869 | locus YDR502C, strain sam2, hits give low values 0.984 | locus YEL003W, strain gim4, hits give low values 0.969 | locus YEL037C, strain rad23, hits give low values 0.983 | locus YEL061C, strain CIN8 (second series), hits give low values 0.984 | locus YEL061C, strain CIN8, hits give low values 1 | locus YER015W, strain faa2, hits give low values 0.978 | locus YER016W, strain bim1, hits give low values 1.02 | locus YER110C, hits give low values 0.986 | locus YER111C, strain swi4, hits give low values 0.986 | locus YER155C, strain BEM2 (second series), hits give low values 0.96 | locus YER155C, strain BEM2, hits give low values 0.994 | locus YER167W, strain BCK2, hits give low values 1 | locus YFR010W, strain ubp6, hits give low values 0.942 | locus YGL078C, strain dbp3, hits give low values 0.99 | locus YGL086W, strain mad1, hits give low values 0.981 | locus YGL167C, strain pmr1, hits give low values 0.972 | locus YGL173C, strain kem1, hits give low values 0.936 | locus YGL227W, strain vid30, hits give low values 0.987 | locus YGL240W, strain doc1, hits give low values 0.925 | locus YGL248W, strain PDE1, hits give low values 0.993 | locus YGL253W, strain hxk2, hits give low values 0.977 | locus YGR078C, strain PAC10, hits give low values 0.987 and 0.999 | locus YGR135W, strain pre9, hits give low values 0.968 | locus YGR229C, strain SMI1, hits give low values 0.978 and 1.01 | locus YGR252W, strain gcn5, hits give low values 0.874 | locus YHR013C, strain ard1, hits give low values 1.11 | locus YHR027C, strain rpn1, hits give low values 0.982 | locus YHR030C, strain SLT2, hits give low values 0.985 and 0.893 | locus YHR079C, strain IRE1 (second series), hits give low values 0.983 | locus YHR079C, strain IRE1, hits give low values 0.947 | locus YHR094C, strain hxt1, hits give low values 0.992 | locus YHR129C, strain ARP1, hits give low values 1 | locus YHR142W, strain chs7, hits give low values 0.919 | locus YHR200W, strain rpn10, hits give low values 0.98 | locus YIL066C, strain RNR3, hits give low values 0.963 | locus YIL073C, strain SPO22, hits give low values 0.952 | locus YIL125W, strain kgd1, hits give low values 0.998 | locus YIR030C, strain dcg1, hits give low values 0.99 | locus YJL092W, strain hpr5, hits give low values 0.961 | locus YJL095W, strain BCK1 (second series), hits give low values 0.973 | locus YJL095W, strain BCK1, hits give low values 1 and 0.933 | locus YJL115W, strain asf1, hits give low values 0.976 | locus YJL134W, strain LCB3, hits give low values 1 | locus YJL154C, strain vps35, hits give low values 0.978 | locus YJL164C, strain tpk1, hits give low values 0.95 | locus YJL168C, strain set2, hits give low values 0.988 | locus YJL187C, strain SWE1 (second series), hits give low values 0.997 | locus YJR043C, strain POL32, hits give low values 1
active: locus YCL061C, strain MRC1, hits give low values 0.907 | locus YER002W, strain NOP16, hits give low values 1.12 [resistant] | locus YJL129C, strain trk1, hits give low values 0.828 | locus YJL166W, strain qcr8, hits give low values 0.825

— PubChem BioAssay AID1159580 (chemical genetic matrix, 2015)
